Assay results taken from PubChem BioAssay (Tox21).
Inconclusive results are not listed. A number with no mark means an inactive call. Activity calls are given as the source filed them. Calls come from the whole dose curve; as a rule, active = well fitted cell-killing curve with a large enough effect in the repeat runs; inconclusive = weak or mixed curves; inactive = flat fitted curve, though single readings scatter.

Test: qHTS assay to identify small molecule antagonists of the TGF-beta/Smad signaling pathway - cell viability counter screen (AID 1346824); note: nearly all actives have a fitted effect of over 50% in size
Details: SBE-bla HEK293T viability, CellTiter-Glo luminescence; series mostly up to 76.8 µM
Source text: U.S. Tox21 Program National Center for Advancing Translational Sciences [NCATS] NIH Chemical Genomics Center [NCGC] U.S. Environmental Protection Agency [EPA] National Institutes of Environmental Health Sciences [NIEHS] National Toxicology Program [NTP] U.S. Food and Drug Administration [FDA] Tox21 Assay Overview: Transforming growth factor beta (TGF-beta) superfamily consists of a large number of structurally related dimeric proteins that act as hormones or local mediators in regulating a wide range of biological functions. This superfamily includes TGF-betas themselves, the bone morphogenetic proteins (BMPs) and the activins. These ligands induce oligomerization of serine/threonine receptor kinases and phosphorylate the cytoplasmic signaling molecules of Smad protein family. CellSensor SBE-bla HEK 293T cell line (Life Technologies, Carlsbad, CA), responsive to TGF-beta was used to screen Tox21 10K compound library for identification of agonists/antagonists of the Smad signaling pathway. This cell line contains a beta-lactamase reporter gene under control of the Smad binding element (SBE) stably integrated into HEK 293T cells. Also cytotoxicity of the compounds was tested in parallel by measuring the cell viability using CellTiter-Glo assay system in the same wells.
Tox21 Assay Protocol Summary: SBE-bla HEK 293T cells were dispensed at 4,000/well in 5 uL of assay medium into black wall/clear-bottom 1536-well plates using a Multidrop Combi (ThermoFisher Scientific, Waltham, MA) dispenser. After the assay plates were incubated at 37 C and 5% CO2 for an overnight, 23 nL of compounds dissolved in DMSO, positive controls or DMSO only was transferred to the assay plate by a Pintool station (Kalypsys, San Diego, CA). Compound transfer was followed by the addition of 1 uL of 0.25 ng/mL TGF-beta1 or assay buffer using two separate tips of Flying Reagent Dispenser (FRD, Aurora Discovery, San Diego, CA). The assay plates were incubated at 37 C and 5% CO2 for 5 hr. One uL of LiveBLAzer B/G FRET substrate (Life Technologies) was added using a Flying Reagent Dispenser (FRD, Aurora Discovery, San Diego, CA) and the plates were incubated at room temperature for 2 hr. Fluorescence intensity (405 nm excitation, 460 nm and 530 nm emissions) was measured using an Envision plate reader (PerkinElmer, Shelton, CT). For cytotoxicity read, 4 uL of CellTiter-Glo reagent (Promega Corporation, Madison, WI) was added to each well of the assay plates using FRD. After 30 min incubation at room temperature, the luminescence intensity was measured using ViewLux plate reader (PerkinElmer).
% is set by controls: 0 for no effect and ±100 for the full control effect.

Row | SMILES | outcome | viability change, negative = cytotoxic
1 | CC(C)C[C@H](NC(=O)[C@H](Cc1ccccc1)NC(=O)c1cnccn1)B(O)O | inactive | 
2 | Cc1c(Cl)cccc1[N+](=O)[O-] | inactive | 
3 | O=C(O)c1c2ccccc2cc2ccccc12 | inactive | 
4 | O=[N+]([O-])c1cccc(I)c1 | inactive | 
5 | C=CC(C)CCC=C(C)C (stereo not given) | inactive | 
6 | CCCCCO | inactive | 
7 | Oc1ccc(CCNCCCCCCNCCc2ccccc2)cc1O | inactive | 
8 | COC=O |  | 2.71% [at 6.97 µM]
9 | O=C(NC1CCN(CCc2c[nH]c3ccccc23)CC1)c1ccccc1 | inactive | 
10 | Cc1c(N=C=O)cccc1N=C=O | inactive | 
11 | CCOC(=O)CC(O)(CC(=O)OCC)C(=O)OCC | inactive | 
12 | FC(F)(Cl)C(F)(Cl)Cl | inactive | 
13 | CC(=O)Nc1ccn(C2COC(COC(=O)c3ccccc3)O2)c(=O)n1 (stereo not given) | inactive | 
14 | CC(=O)CC/C=C(\C)CC/C=C(\C)CC/C=C(\C)CCC=C(C)C | inactive | 
15 | CCCCCCCCOCCCN | inactive | 
16 | CCCCCCCCCCCCCCCCCCCl |  | -4.8% [at 6.97 µM]
17 | Nc1nc(Cl)nc2c1ncn2[C@H]1C[C@H](O)[C@@H](CO)O1 | inactive | 
18 | Cc1ccc2c(Cl)cc(Cl)c(O)c2n1 | inactive | 
19 | CC(COc1ccccc1)NC(C)C(O)c1ccc(O)cc1 (stereo not given) | inactive | 
20 | O=C(N[C@@H](Cc1ccccc1)[C@@H](O)C(=O)N1C[C@@H](O)[C@@H](O)C1)c1cc2cc(Cl)ccc2[nH]1 | inactive | 

Row | SMILES | outcome | viability change, negative = cytotoxic
21 | CC(C)C/C=C(\C=O)c1ccccc1 | inactive | 
22 | CC(Cc1ccccc1)(NC(=O)CN)c1ccccc1 (stereo not given) | inactive | 
23 | C/C(=C\C(C)CC(C)CC(C)C)C1CC(=O)OC1=O (stereo not given) | inactive | 
24 | C=C[Si](OCC)(OCC)OCC | inactive | 
25 | CCCCCCOC(=O)c1ccccc1 | inactive | 
26 | O=C(O)c1ccncc1 | inactive | 
27 | O=c1[nH]nc(-c2ccc([N+](=O)[O-])o2)o1 | inactive | 
28 | O=C(c1ccco1)N1CCNCC1 | inactive | 
29 | O=S(=O)(O)c1cc(Cl)c(Cl)cc1Cl | inactive | 
30 | CCCC(=O)OCCC(C)C | inactive | 
31 | Cc1ccc2ccccc2c1[N+](=O)[O-] | inactive | 
32 | COc1cc(CNC(=O)CCCC/C=C/C(C)C)ccc1O | inactive | 
33 | N#CCCCC(C#N)CCC#N (stereo not given) | inactive | 
34 | CC1(C)[C@@H]2CC[C@]3(C2)[C@@H]1C(=O)CCC3(C)C | inactive | 
35 | CC(CC(C#N)(c1ccccc1)C(C)C)N(C)C (stereo not given) | inactive | 
36 | Cc1cc(N)n(-c2ccccc2)n1 | inactive | 
37 | Oc1ccc(Oc2ccccc2)cc1 | inactive | 
38 | C(/C=C/C=C/Nc1ccccc1)=Nc1ccccc1 | inactive | 
39 | CCc1ccc(C(=O)C(C)CN2CCCCC2)cc1 (stereo not given) | inactive | 
40 | CC(C(=O)O)c1ccc2c(c1)Cc1cccnc1O2 (stereo not given) | inactive | 
